# Screening results (PubChem BioAssay)
# Shiga toxin inh = inhibitors of Shiga toxin in Vero cells; AID 2315; Vero cells, Shiga toxin protein synthesis inhibition reporter; 9.2% of 290,000 active; inhibition, % at 38.7 µM; in the data active means inhibition mostly above about 28%, no sharp cut-off; inactive means mostly below about 43%; further: 0% is about no effect
# LmPK inh = LmPK (Leishmania mexicana) enzyme inhibition. Potency, µM (top dose mostly 57.5 µM), inactives show at the top dose activity change, negative = inhibition, actives largely listed as inhibitors. 0.37% of 290,000 active. purified LmPK, Kinase-Glo ATP luminescence, 1 h. AID 1721; further: potency means the concentration at half of the fitted maximal effect; on the % scale 0 is the no-effect control and ±100 the full control effect
#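 Kinase-Glo luminescence read after 1 h RT reaction of 0.1 nM LmPK with 0.5 mM PEP and 0.1 mM ADP. Activity scaled between uninhibited and enzyme-free controls.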
# RE007 growth inh = less growth of the S. pombe RE007 Vpr strain; S. pombe RE007 Vpr strain, BacTiter-Glo ATP luminescence, 24 h; Potency, µM (top dose mostly 92.2 µM), for inactives: at the highest dose activity change, negative = less growth, most hits filed as inhibitors; 0.21% of 360,000 active; AID 651644; active means well fitted falling curve with a large enough effect; inconclusive means small, poorly fitted or top-dose-only effect; inactive means no such curve, though single readings can be large or run the other way; further: potency means the concentration at half of the fitted maximal effect; on the % scale 0 is the no-effect control and ±100 the full control effect; nearly all actives have a fitted effect of over 50% in size
#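 Fission yeast RE007 carrying one integrated HIV-1 vpr copy, seeded at OD 0.01 in PMG+AL medium with 23 nL pinned compound. Grown 24 h at 30 degrees; viability read by BacTiter-Glo luminescence after 5 min.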
# FBPA Giardia inh = Giardia lamblia aldolase inhibition | A8B2U2 | purified Giardia FBPA | Potency, µM (top dose mostly 59.6 µM), inactives show at the top dose activity, negative = inhibition, most hits filed as inhibitors | 0.71% of 290,000 active | AID 2451; further: potency means the concentration at half of the fitted maximal effect; on the % scale 0 is the no-effect control and ±100 the full control effect; nearly all actives have a fitted effect of over 55% in size
# Target sequence (A8B2U2 whole entry, looked up): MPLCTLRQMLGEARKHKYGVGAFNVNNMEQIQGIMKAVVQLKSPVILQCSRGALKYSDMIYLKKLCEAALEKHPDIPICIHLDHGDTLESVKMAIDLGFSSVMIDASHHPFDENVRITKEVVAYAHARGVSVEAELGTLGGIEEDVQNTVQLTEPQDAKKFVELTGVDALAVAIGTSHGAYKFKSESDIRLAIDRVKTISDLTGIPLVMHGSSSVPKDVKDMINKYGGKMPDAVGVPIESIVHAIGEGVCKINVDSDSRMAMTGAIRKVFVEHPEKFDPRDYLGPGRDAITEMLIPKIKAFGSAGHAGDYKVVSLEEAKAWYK
#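 40 nM FBPA preincubated 10 min at RT with compound (up to 57.5 uM final), then substrate plus GAPDH/TPI/NAD/arsenate coupling and diaphorase/resazurin added. Fluorescence read after 20 min at RT, 525/598 nm.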
# Tb PYK inh = T. brucei pyruvate kinase inhibition. Q57TT1. TbPYK enzyme, Kinase-Glo Plus ATP luminescence, 45 min. Potency, µM (top dose mostly 76.8 µM), without a hit: top-dose activity, negative = inhibition, usual class: inhibitors. 0.12% of 410,000 active. AID 624173; further: potency means the concentration at half of the fitted maximal effect; on the % scale 0 is the no-effect control and ±100 the full control effect; nearly all actives have a fitted effect of over 50% in size
#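 Activity of T. brucei pyruvate kinase was followed by Kinase-Glo Plus luminescence after the enzyme reacted 45 min at room temperature with 130 uM ADP (final) and substrate. Test compounds were added before ADP at multiple concentrations.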
# Cycloheximide cs = counter-screen for Shiga toxin inhibitors: cycloheximide protein synthesis inhibition; cell reporter, cycloheximide protein synthesis inhibition counterscreen; max response, %; 12% of 300,000 active; in the data active means max response mostly above about 13%, no sharp cut-off; inactive means mostly below about 14%; further: read at 38.3 µM for the half of the compounds with a filed dose; 0% is about no effect
# Starred values were filed as active, the others as inactive; ? = inconclusive; nt = not tested or not shown; ! = a repeat was not active; [ ] = dose if it differs, or a comment. Shown is part of a subset that was picked to be rich in hits. Unless noted, the call rests on the fitted dose curve; in most records, active means well fitted curve in the direction sought with a large enough effect; inconclusive means small, poorly fitted or top-dose-only effect, or another doubt; inactive means no such curve, though single readings can be large; an effect the other way counts as inactive or inconclusive.
SMILES,Shiga toxin inh,LmPK inh,RE007 growth inh,FBPA Giardia inh,Tb PYK inh,Cycloheximide cs
COc1cc(CN2CCN(C(C)C)C(CCO)C2)ccc1OCc1ccccc1 (configuration not stated),69.9*,6.5%,-9.3%,0.4%,-5.3%,30.4*
O=C(N/N=C/c1c(O)n(Cc2ccc(F)cc2)c(=O)[nH]c1=O)c1ccccc1,89.2*,5.8%,2.7%,3.4%,4.3%,29.5*
O=C(C1=C(O)C(=O)N(CCN2CCOCC2)C1c1ccccn1)c1cccs1 (configuration not stated),35.9*,-5.0%,-23.9%,?,-10.2%,27.6*
Oc1c(N=Nc2ccc(F)cc2)ccc2ccccc12,nt,-8.1%,-23.5%,?,?,33.7*
Cc1nc2nc(SCC(=O)NC(C)c3ccccc3)nn2c(C)c1Cc1c(F)cccc1Cl (configuration not stated),nt,nt,nt,nt,-5.8%,nt
O=C(CSC1=NNC(c2ccccn2)S1)Nc1cccc(Cl)c1 (configuration not stated),61.8*,4.1%,3.0%,-12.6%,-10.9%,40.2*
CC(=O)O[C@H]1C[C@@]2(C)[C@@H](C[C@@H](O)[C@H]3[C@@]4(C)CC[C@@H](O)[C@@H](C)[C@@H]4CC[C@@]32C)/C1=C(\CCC=C(C)C)C(=O)O,nt,nt,12.4%,nt,2.1%,nt
CC(C)(C)c1csc(NC(=O)c2cccs2)n1,70.5*,-7.3%,?,-8.4%,0.6%,44.4*
C/C(=N/NC(=O)c1ccc(C)s1)c1cccc(NC(=O)COc2ccc(Cl)cc2Cl)c1,5.7,-3.3%,-10.0%,5.1%,4.2%,0.8
Cc1cc(C(=O)N/N=C/c2ccncc2)c(C)o1,17.1,?,-3.3%,3.6%,-0.4%,11.1
CCOc1ccc(NC(=O)Cn2c(=O)n(-c3ccccc3)c(=O)c3c4c(sc32)CCCC4)cc1,nt,nt,nt,nt,-0.1%,nt
CC(C)c1ccccc1NC(=O)Nc1ccc(F)cc1F,22.8,0.7%,5.4%,-0.3%,5.6%,9.9*
O=C(OCc1ccc(F)cc1Cl)c1ccccn1,18.5,?,-5.0%,15.2%,0.4%,19.7*
Cc1[nH]n(-c2ccc([N+](=O)[O-])cc2)c(=O)c1C=NCCN1CCN(C(=O)c2ccc(Br)cc2)CC1,2.5,-25.5%,7.08µM*,6.4%,-6.5%,-5.1
CCOc1ccccc1C(=O)NCC(=O)OCC(=O)c1ccc2c(c1)OCCO2,16.8,2.4%,17.9%,-10.0%,-0.4%,5.8
CS(=O)(=O)n1nc(OC(=O)c2cccc3ccccc23)cc1N,72.1*,7.2%,1.7%,-3.5%,-11.6%,63.1*
O=C(CSc1nc(-c2ccccc2)c(-c2ccccc2)[nH]1)Nc1ccc2c(c1)OCO2,23.5,8.8%,-7.2%,-1.6%,-4.4%,14.7*
COc1ccc(-c2oc3ccccc3c2C(=O)OCc2ccc(O)cc2)cc1,27.7*,-0.1%,-7.7%,-3.0%,-7.0%,24.3*
COc1ccc(/C=C/c2nc(C#N)c(N3CCC(C(N)=O)CC3)o2)cc1OC,nt,nt,nt,nt,-11.0%,nt
O=C(/C=C/c1ccc(Cl)cc1Cl)NCc1ccncc1,57.8,3.1%,6.2%,21.6%,-6.9%,29.8*
CCc1ccc(S(=O)(=O)c2nnn3c2nc(Nc2cccc(C)c2C)c2sccc23)cc1,nt,nt,nt,nt,-6.9%,nt
Cc1cccc(NC(=S)NNC(=O)c2sccc2C)c1,107.4,?,-19.3%,13.1%,-12.7%,24.9*
COC(=O)C1=C(C)NC(C)=C(C(=O)OC)C1c1ccccc1[N+](=O)[O-],-12.1,-5.2%,2.6%[18.4 µM],7.92µM*!,?,8.2
COC(=O)c1ccc(NC(=O)CCn2cnnn2)cc1,nt,nt,nt,nt,0.8%,nt
COc1cccc(N=c2oc3cc(O)ccc3cc2C(=O)NCC2CCCO2)c1 (configuration not stated),65.3,-8.9%,-17.1%,-4.9%,3.4%,12.8*
SMILES,Shiga toxin inh,LmPK inh,RE007 growth inh,FBPA Giardia inh,Tb PYK inh,Cycloheximide cs
CC(=O)c1cc(O)c2ccccc2c1O,65.8*,-11.2%,-12.5%,?,-13.7%,30.5*
Cn1nc(C(=O)NCc2ccc(F)cc2)cc1C(=O)NCc1ccc(F)cc1,nt,nt,4.2%,nt,3.8%,nt
CN(Cc1ccccc1)C(=O)Cc1ccccc1,-3.1,-4.2%,-6.4%,3.4%,-9.1%,-1.4
Cc1c(Cl)cccc1Nc1nc(N)nc(CSc2nc3ccccc3s2)n1,-6.0,-3.4%,-3.5%,-0.4%,1.8%,0.5
Cn1cccc1/C=C1\C(=O)NC(=O)N(Cc2ccco2)C1=O,-13.5,26.3%,-5.0%,0.1%,-7.3%,11.3
N#C/C(=C\c1ccncc1)c1nc2ccccc2[nH]1,106.2*,-11.4%,-6.1%,-15.2%,-13.4%,31.7*
Cc1cc(C)nc(Nc2n[nH]c(-c3ccc(N)cc3)n2)n1,72.4*,-0.6%,1.2%,-9.2%,-12.7%,35.6*
O=C(COc1ccccc1)N1CCN(S(=O)(=O)c2cccs2)CC1,-1.5,-4.0%,12.5%,5.0%,-6.3%,3.4
COc1ccc(C(=O)N/N=C(\C)c2ccccn2)cc1OC,41.7*,4.9%,?,?,-1.8%,21.8*
O=C(CN1C(=O)NC2(CCCc3ccccc32)C1=O)N1CCCCC1 (configuration not stated),nt,nt,12.9%,nt,-4.8%,nt
Oc1ccc(/C=N/Nc2nn3cnnc3c3ccccc23)cc1,20.0,14.1µM*,-23.3%,-16.3%,-0.3%,8.1
Cc1ccc(-c2c3c(nc4sc(C(N)=O)c(N)c24)CCC3)cc1,95.2,-0.1%,-14.3%,0.0%,-2.7%,29.3*
O=C(NCc1ccc(-c2nc3ccccc3s2)cc1)c1cc2ccccc2o1,48.4*,3.7%,-15.1%,7.7%,-6.4%,19.8*
COc1ccccc1N1CCN(C(=O)c2cc3c(=O)n(Cc4ccco4)ccc3nc2C)CC1,nt,nt,nt,nt,-22.5%,nt
COc1ccc(CNC(=O)c2ccc3c(c2)N(Cc2c(F)cccc2Cl)C(=O)CS3)cc1,nt,nt,nt,nt,4.9%,nt
O=c1c2c3c(sc2ncn1/N=C/c1ccncc1)CCCC3,-8.8,0.8%,-2.0%,2.6%,-0.3%,7.9
COc1ccc2c(CC(=O)Nc3ncc(C)s3)coc2c1,86.0*,4.2%,19.3%,1.4%,5.0%,32.9*
c1ccc(Cc2nn3c(C4COc5ccccc5O4)nnc3s2)cc1 (configuration not stated),71.7*,0.7%,9.9%,8.5%,?,33.2*
CC/C(=C\C(=O)c1cccnc1)Nc1ccc(C)c(C)c1,51.6*,4.9%,7.4%,10.4%,-5.8%,17.0*
COc1ccc(/C=N/c2c(-c3ccc(OC)cc3)nc3n2CCS3)cc1,30.9,2.3%,-23.6%,-2.5%,0.7%,14.6*
O=C(NNC(=O)c1cc2cc3ccccc3nc2s1)c1cccc(C(F)(F)F)c1,-3.4,0.8%,6.1%,7.7%,3.4%,-2.4
COc1cccc(NC(=O)CN2C(=O)CC(c3ccco3)Sc3ccccc32)c1 (configuration not stated),nt,nt,nt,nt,-2.0%,nt
Cc1nn2c3c(cnc2c1-c1ccc(Cl)cc1)C(=O)CC(c1ccc(C(C)C)cc1)C3 (configuration not stated),nt,nt,nt,nt,-5.4%,nt
